rCAG RNA binder: binders of r(CAG) RNA repeats, primary screen, biochemical, fluorescence. r(CAG) RNA repeat, TO-PRO-1 dye displacement fluorescence. inhibition, % at 3 µM. actives 1.3% (n = 370,000);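 active means inhibition above the plate cutoff, the mean of all test compounds on that plate plus 3 SD, cut at about 35% in these data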;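 further: higher means more dye released from RNA so lower well fluorescence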
MsrA act: bovine MsrA enzyme activators, primary screen, biochemical, absorbance, HTS; activation, % at 10.6 µM; purified bovine MsrA, absorbance read-out; AID 602163, 2012; actives 0.3% (n = 360,000); Methionine sulfoxide reductase A (Bos taurus); in the data active means activation above about 7.5%
MsrA inhibitor: bovine MsrA enzyme inhibitors, primary screen, biochemical, absorbance, HTS. Methionine sulfoxide reductase A (Bos taurus). purified bovine MsrA, absorbance read-out. inhibition, % at 15.5 µM. actives 0.75% (n = 360,000). AID 651718, 2012; in the data active means inhibition above about 4.5%
NadD inh: inhibitors of S. aureus NadD, primary screen, biochemical, colorimetric, uHTS; purified NadD enzyme, colorimetric absorbance read-out; inhibition, % at 20 µM; Nicotinate-nucleotide adenylyltransferase NadD (Staphylococcus aureus N315); actives 0.78% (n = 360,000); in the data active means inhibition above about 26%
NadD conf: inhibitors of S. aureus NadD, confirmation, biochemical, colorimetric, single concentration; inhibition, % at 20 µM; actives 13% (n = 2,000); AID 624309, 2012; purified S. aureus NadD, colorimetric enzyme assay; shares compounds with NadD inh; in the data active means inhibition mostly above about 42%, no sharp cut-off; inactive means mostly below about 42%
Numbers stand for hits; - = inactive; . = not tested or not shown. Rows were chosen to be rich in hits. Some 2.7% of all compounds tested hit in one or more screens of this group.

SMILES | rCAG RNA binder | MsrA act | MsrA inhibitor | NadD inh | NadD conf
CC(O)CNC1c2ccccc2CC1O (centres undefined) | - | - | - | - | .
COc1ccccc1C(=O)NNC(=S)NC(=O)c1sc2ccccc2c1Cl | - | - | - | 64 | -
CN(C)C(=O)c1ccc2c(c1[N+](=O)[O-])C(=O)c1ccccc1C2=O | - | - | - | - | .
CCN(CC)C(=O)CSc1nc(C)cc(C)n1 | - | - | - | - | .
Cn1cnnc1SCc1ccc(-c2ccc(Br)cc2)o1 | - | - | - | 40.8 | -
O=C(N/N=C/c1ccc(Cl)cc1Cl)c1cccc(N2CCCC2=O)c1 | - | - | - | - | .
Cc1ccccc1N1CC2=C(C1=O)C(c1ccccc1)NC(=O)N2C (centres undefined) | - | - | - | - | .
Cc1onc(-c2c(Cl)cccc2Cl)c1C(=O)NN1CCCCCC1 | - | - | - | - | .
CCOc1ccc(C2=C(C=Nc3c(C)n(C)n(-c4ccccc4)c3=O)C(c3ccc(F)cc3)c3ccccc3O2)cc1 (centres undefined) | . | - | . | 46 | -
O=C(Nc1nc(-c2ccco2)c(-c2ccco2)s1)c1ccc(F)cc1F | - | - | - | 41 | -
Cn1c(NCC2CCCCC2)nc2cc(-c3ccsc3)sc2c1=O | - | - | - | - | .
CCOc1ccc(/C=C/C(=O)c2c(O)cc(C)oc2=O)cc1 | - | - | - | - | .
COc1cc(/C=C2\SC(=S)N(Nc3ccccc3)C2=O)ccc1O | - | - | - | - | .
CC[C@]12c3[nH]c4cc(-c5ccco5)ccc4c3CCN1C(=O)[C@@H](CC(=O)NCC13CC4CC(CC(C4)C1)C3)C[C@@H]2C(=O)N1CCN(C(=O)c2ccco2)CC1 | - | - | - | 40 | -
CN(C)S(=O)(=O)c1ccc(Cl)c(C(=O)OCC(=O)NNC(=O)c2cccs2)c1 | - | - | - | - | .
COc1cccc(CC(=O)OCC(=O)c2cc(OC)ccc2OC)c1 | - | - | - | - | .
COC(=O)c1cc(S(=O)(=O)NCc2ccc(F)cc2)cn1C | - | - | - | - | .
COc1ccc(-n2c(SCC(=O)Nc3ccccc3)nc(O)cc2=O)cc1 | - | - | - | - | .
COCCn1c(=O)[nH]c2cc(C(=O)Nc3cc(C)cc(C)c3)ccc2c1=O | - | - | - | - | .
CCCCNC(=O)COC(=O)c1c2c(nc3ccccc13)/C(=C/c1cccs1)CC2 | - | - | - | - | .
CC1=C(C(=O)N2CCOCC2)CC(CC(=O)NC(c2ccccc2)c2ccccc2)C(=O)N1CCCN1CCCC1=O (centres undefined) | - | - | - | - | .
O=C(Nc1ccc(Cl)cc1)c1nc[nH]c1C(=O)NCCCCNC(=O)c1[nH]cnc1C(=O)Nc1ccc(Cl)cc1 | - | - | - | 30.0 | -
COc1cc(C#Cc2c(-c3cncn3C)n(C)c3ccc(-c4ccc(OC)c(OC)c4)cc23)cc(OC)c1 | - | - | - | 38 | -
Clc1ccc(C2=Nn3c(nnc3-c3n[nH]c4c3CCC4)SC2)cc1Cl | - | - | - | 30 | -
Cc1ccc(-c2cc(-c3ccc(Cl)cc3)c(C#N)c(N)n2)o1 | - | - | - | 58.6 | 70.8
SMILES | rCAG RNA binder | MsrA act | MsrA inhibitor | NadD inh | NadD conf
COC/C=C/C1=CC2=CC(=O)C(C)(OC(=O)c3cnc4ccccc4n3)C(=O)C2=CN1c1ccc(OC)cc1 (centres undefined) | - | - | - | 33 | -
Cc1cc([N+](=O)[O-])ccc1-c1ccc(/C=N/NC(=O)c2ccc(Br)o2)o1 | - | - | - | 31 | -
CCOc1ccccc1N1CCN(S(=O)(=O)c2ccc3c4c(cccc24)C(=O)N3)CC1 | 37 | - | - | 30 | -
CCOc1cc(Cl)c(S(=O)(=O)NCCCN2CCOCC2)cc1Cl | - | - | - | - | .
O=C(/C=C/c1cccs1)Nc1ccc(N2CCOCC2)c(S(=O)(=O)Nc2cc(Cl)ccc2Cl)c1 | - | - | - | 34 | -
COc1cccc(C2C(C#N)=C(N)OC3=C2C(=O)CC(c2ccco2)C3)c1OCc1ccc(F)cc1 (centres undefined) | - | - | - | 31.0 | -
O=C(C[C@H]1C[C@H](C(=O)N2CCOCC2)[C@@]2(CCC3CCCC3)c3[nH]c4cc(-c5ccco5)ccc4c3CCN2C1=O)NCCc1ccccn1 | - | - | - | - | .
Cc1ccc(NC(=O)CSc2nc3ccc(Nc4nc(N5CCOCC5)nc(N5CCOCC5)n4)cc3s2)cc1 | - | - | - | 30 | -
O=C(COC(=O)c1ccc2c(c1)OCCO2)NCCc1ccc(F)cc1 | - | - | - | - | .
O=C(Nc1cccc(Cl)c1)c1nc[nH]c1C(=O)NCCN(CCNC(=O)c1[nH]cnc1C(=O)Nc1cccc(Cl)c1)CCNC(=O)c1[nH]cnc1C(=O)Nc1cccc(Cl)c1 | - | - | - | 58.8 | -
CCOC(=O)c1sc(NC(=O)c2cc(-c3ccc(C)cc3)nc3ccccc23)c(C#N)c1C | - | - | - | 42 | -
CC(C)c1ccc(/C=N/NC(=O)c2nnn(-c3nonc3N)c2CSC2=NCCS2)cc1 | - | - | - | 32 | -
Cc1oc2ccc(NS(=O)(=O)c3ccc(C(C)(C)C)cc3)cc2c1C(=O)Nc1ccccc1 | - | - | - | 33 | -
C=CCn1c(O)c(C2=c3ccccc3=NC2=O)s/c1=N/c1nccs1 | - | - | - | 33 | -
Cc1ccc(CSc2ccc(C(=O)N3CCOCC3)cc2[N+](=O)[O-])cc1 | - | - | - | - | .
Cc1[nH]n2c(=O)c3c(nc2c1-c1ccc(Cl)cc1)CCC3 | . | - | . | - | .
Cc1ccc(OCC(=O)N/N=C/c2cccn2C)cc1 | - | - | - | - | .
CCCOc1ccc(C(=O)Nc2ccc(S(=O)(=O)NC3=NCCCCC3)cc2)cc1 | - | - | - | - | .
CCOc1ccccc1Nc1nc(-c2sc(NC(=O)c3cccc(Cl)c3)nc2C)cs1 | - | - | - | 55.3 | -
Cc1ccccc1N1C(=O)C2C3CC(=O)C(c4ccccc43)C2C1=O (centres undefined) | - | - | - | - | .
